Source: PMC5540273 (PLoS ONE, 2017)

Experiments:
Settings in all cases: concentration: 1 μM, replicates: in singlicate; n = 1
QSK = tested on: QSK
RAF1 = tested on: RAF1
RET = tested on: RET
RIOK1 = tested on: RIOK1
RIOK2 = tested on: RIOK2
RIOK3 = tested on: RIOK3
RIPK1 = tested on: RIPK1
RIPK2 = tested on: RIPK2
RIPK4 = tested on: RIPK4
RIPK5 = tested on: RIPK5
ROCK1 = tested on: ROCK1
ROCK2 = tested on: ROCK2
ROS1 = tested on: ROS1
[1] = tested on: RPS6KA4(Kin.Dom.1-N-terminal)
[2] = tested on: RPS6KA4(Kin.Dom.2-C-terminal)
[3] = tested on: RPS6KA5(Kin.Dom.1-N-terminal)
[4] = tested on: RPS6KA5(Kin.Dom.2-C-terminal)
[5] = tested on: T1, RSK1(Kin.Dom.1-N-terminal)
T1 construct: gene RPS6KA1

[6] = tested on: T2, RSK1(Kin.Dom.2-C-terminal)
T2 construct: gene RPS6KA1

[7] = tested on: T3, RSK2(Kin.Dom.1-N-terminal)
T3 construct: gene RPS6KA3
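Further: KINOMEscan kinase panel screen.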

| SMILES | %Inh (QSK) [%] | %Inh (RAF1) [%] | %Inh (RET) [%] | %Inh (RIOK1) [%] | %Inh (RIOK2) [%] | %Inh (RIOK3) [%] | %Inh (RIPK1) [%] | %Inh (RIPK2) [%] | %Inh (RIPK4) [%] | %Inh (RIPK5) [%] | %Inh (ROCK1) [%] | %Inh (ROCK2) [%] | %Inh (ROS1) [%] | %Inh [1] [%] | %Inh [2] [%] | %Inh [3] [%] | %Inh [4] [%] | %Inh [5] [%] | %Inh [6] [%] | %Inh [7] [%] |
| --- | --- | --- | --- | --- | --- | --- | --- | --- | --- | --- | --- | --- | --- | --- | --- | --- | --- | --- | --- | --- |
| CC(C)(C)c1ccc(C(=O)Nc2cn3cc(Cl)ccc3n2)cc1 | 3 | 0 | 0 | 25 | 0 | 0 | 0 | 5 | 0 | 0 | 0 | 0 | 0 | 7 | 5 | 0 | 0 | 0 | 20 | 26 |
| Fc1cc(Cl)ccc1Nc1ccnc2cc(I)ccc12 [GW551191] | 37 | 10 | 53 | 31 | 0 | 19 | 0 | 67 | 12 | 0 | 2 | 17 | 0 | 10 | 0 | 13 | 0 | 8 | 50 | 11 |
| COc1ccc(Nc2nccc(-c3cccc(NC(=O)c4cc5cc(F)ccc5[nH]4)c3)n2)cc1 [GSK1229782] | 3 | 13 | 14 | 72 | 3 | 50 | 22 | 17 | 0 | 25 | 48 | 35 | 34 | 21 | 0 | 6 | 14 | 13 | 5 | 21 |
| CC(=O)Nc1nc2cnc(Nc3cc(NC(=O)c4cccc(CCC#N)c4)ccc3C)nc2s1 | 0 | 88 | 51 | 0 | 17 | 10 | 0 | 0 | 0 | 5 | 14 | 15 | 0 | 0 | 0 | 15 | 2 | 0 | 0 | 5 |
| COc1cc2ncnc(Nc3ccc4nc(-c5ccccc5)[nH]c4c3)c2cc1OC.Cl [GW282450] | 0 | 10 | 33 | 51 | 11 | 25 | 18 | 27 | 1 | 0 | 18 | 30 | 47 | 6 | 0 | 11 | 3 | 0 | 0 | 0 |
| CCCc1ccc(S(=O)(=O)NC2CCN(c3ccnc(Nc4ccc(F)cc4)n3)C2)cc1 (stereo not shown) [GSK1379715] | 0 | 15 | 16 | 3 | 0 | 0 | 0 | 0 | 10 | 0 | 11 | 0 | 0 | 0 | 0 | 0 | 0 | 7 | 0 | 8 |
| C[C@@H]1CCCCN1c1cc(-c2ccc3c(N)n[nH]c3c2)nc(N)n1 [GSK2258759] | 0 | 3 | 6 | 47 | 1 | 19 | 0 | 11 | 20 | 0 | 0 | 0 | 5 | 4 | 0 | 14 | 10 | 5 | 14 | 0 |
| Cc1cc(N2Cc3ccccc3C2)nc(Nc2ccc(S(=O)(=O)N3CCOCC3)cc2)n1.Cl [GSK1669917] | 2 | 0 | 0 | 24 | 0 | 25 | 0 | 0 | 98.9 | 6 | 0 | 0 | 18 | 5 | 0 | 0 | 0 | 0 | 17 | 0 |
| COC(=O)c1c(-c2ccccc2)c2cc(C(=O)O)ccc2c(=O)n1Cc1ccccc1 | 0 | 81 | 21 | 0 | 26 | 11 | 0 | 0 | 0 | 0 | 10 | 0 | 0 | 0 | 6 | 11 | 0 | 0 | 18 | 0 |
| Fc1cc(Cl)ccc1Nc1ccnc2cc(-c3ccc(CN4CCCCC4)o3)ccc12 [GW560116] | 29 | 8 | 22 | 12 | 0 | 0 | 8 | 61 | 0 | 0 | 31 | 24 | 2 | 0 | 0 | 0 | 8 | 0 | 26 | 0 |
| Cc1ccc(NC(=O)Nc2cccc(Cl)c2)cc1-c1ccc(C(=O)Nc2ccncc2)cc1 [GSK1398468] | 0 | 91.4 | 1 | 40 | 0 | 59 | 5 | 6 | 22 | 0 | 0 | 13 | 0 | 24 | 0 | 10 | 39 | 23 | 0 | 0 |
| COc1cccc(NC(=O)NC2CCN(c3ccnc(Nc4ccc(F)cc4)n3)C2)c1 (stereo not shown) [GSK1379721] | 3 | 3 | 0 | 16 | 0 | 13 | 29 | 2 | 17 | 18 | 0 | 5 | 0 | 0 | 0 | 0 | 12 | 15 | 25 | 4 |
| Cn1ccc2ncnc(Oc3ccc(Nc4nc5ccccc5[nH]4)cc3)c21 | 0 | 0 | 0 | 0 | 0 | 0 | 0 | 0 | 0 | 0 | 0 | 0 | 0 | 0 | 0 | 7 | 0 | 0 | 0 | 0 |
| Clc1cc(Cl)cc(Nc2ccnc(Nc3cc(Cl)cc(Cl)c3)n2)c1 [GSK175726] | 0 | 17 | 10 | 34 | 91.7 | 35 | 0 | 41 | 10 | 6 | 4 | 0 | 37 | 0 | 0 | 8 | 9 | 1 | 26 | 0 |
